# Compounds with a hit are over-represented: about 1.3% of the library has one in this group of screens.
# AGP1 TOR yeast: alters AGP1-GFP fluorescence in TOR pathway yeast screen; S. cerevisiae AGP1-GFP multiplex flow cytometry, 3 h; GFP as percent of DMSO wells; AID 2066; GFP response vs DMSO, % at 10 µM; hit rate 0.02% among 320,000;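 active means GFP response relative to DMSO above a set limit, near screen average plus 3 SD, cut at about 150% in these data; inconclusive means fewer than 70 cells counted for the yeast strain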;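 further: median GFP channel fluorescence of the gated AGP1 strain per well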
# Efflux pump mplx: inhibitors of Candida antifungal efflux pumps expressed in yeast; S. cerevisiae Candida pump triplex, Nile Red efflux; inhibition, % at 10 µM; hit rate 0.44% among 330,000; AID 485275;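 active means plate passing quality check with inhibition over a set limit, or well fluorescence over plate mean plus 4 SD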;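 further: Nile Red retained in pooled yeast measured as flow cytometry median fluorescence; 0% = buffer negative control and 100% = Enniatin B positive control; higher means more Nile Red kept so more efflux inhibition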
# RPL19A TOR yeast: alters RPL19A-GFP fluorescence in TOR pathway yeast screen; S. cerevisiae RPL19A-GFP strain, flow cytometry, 3 h; active compounds read low; hit rate 0.3% among 330,000; percent response vs DMSO, % at 10 µM;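 active means percent response vs DMSO below 50%; inconclusive means fewer than 70 events counted for the yeast strain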;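 further: median channel GFP fluorescence of the barcoded RPL19A-GFP strain; ratio of sample median GFP to plate DMSO average so 100% = DMSO; lower means less RPL19A-GFP as with rapamycin TOR inhibition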
# LAP4 TOR yeast: yeast TOR pathway LAP4-GFP modulation | hit rate 0.34% among 320,000 | GFP response vs DMSO, % at 10 µM | AID 2023 | S. cerevisiae LAP4-GFP multiplex, flow cytometry GFP, 3 h; median GFP as percent of DMSO wells;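 active means GFP response vs DMSO above a set limit, about the screen mean plus 3 SD, cut at about 150% in these data; inconclusive means under 70 cell events counted for the yeast strain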
# MEP2-GFP yeast: yeast TOR pathway MEP2-GFP modulation | hit rate 0.51% among 330,000 | GFP response vs DMSO, % at 10 µM | S. cerevisiae MEP2-GFP strain, flow cytometry GFP, 3 h; 100% = DMSO control level;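 active means GFP response versus DMSO above a set limit, roughly screen mean plus 3 SD, cut at about 180% in these data; inconclusive means fewer than 70 cells counted for a yeast strain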;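 further: median GFP fluorescence of the barcode-gated MEP2-GFP cells per well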
# CIT2 TOR yeast: alters CIT2-GFP fluorescence in TOR pathway yeast screen; S. cerevisiae CIT2-GFP strain, flow cytometry, 3 h; 100 means same as DMSO wells; GFP response vs DMSO, % at 10 µM; hit rate 0.065% among 320,000;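 active means GFP response relative to DMSO above a set limit, near the screen mean plus 3 SD, cut at about 150% in these data; inconclusive means Fewer than 70 cells measured for a yeast strain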;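 further: ratio of well median GFP fluorescence to mean of DMSO wells on the plate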
# * hit, by the source's call; ? = inconclusive; / = no result shown; + = active, no number; [ ] = another dose, or the depositor's remark.
SMILES,AGP1 TOR yeast,Efflux pump mplx,RPL19A TOR yeast,LAP4 TOR yeast,MEP2-GFP yeast,CIT2 TOR yeast
O=C(NCc1ccncc1)C12CC3CC(CC(Cl)(C3)C1)C2,96.1,0.2,90.8,145.4,224.8*,83.5
CC(=O)c1ccc(-c2cccc(-c3cc(=O)oc4ccc(C(C)(C)C)cc34)c2)cc1,/,-0.2,/,/,/,/
Nc1c2c(nc3ccc(Br)cc13)N(C1CCCCC1)CC2,95.5,2.4*,91.0,97.0,100.6,94.2
CCOC(=O)/C(C#N)=C\c1cn(C)c2ccccc12,87.1,0.1,96.9,98.1,101.9,97.2
CN(Cc1cc([N+](=O)[O-])c2cccnc2c1O)C1CCCCC1,101.6,8.2*,109.5,95.8,104.5,103.2
CSc1cccc(NC(=S)Nc2ccc(F)cc2)c1,/,0.3,55.9,/,575.8*[may fluoresce violet],/
CC(CNC(=O)CN1C(=O)NC2(CCCCC2)C1=O)c1ccccc1 (configuration not stated),105.3,-0.1,98.1,105.3,99.0,102.0
CCOC(=O)CC(NS(=O)(=O)c1ccc2[nH]cc(C(=O)O)c(=O)c2c1)c1ccc(OCC)c(OC)c1 (configuration not stated),102.7,-0.3,102.1,104.1,104.3,107.0
CCOC(=O)c1[nH]cnc1C(=O)Nc1ccc([N+](=O)[O-])cc1,?,0.2,32.7*[may fluoresce violet],60.1,761.2*[may fluoresce violet],?
COc1ccc(NS(=O)(=O)c2cc(OC)ccc2OC)cc1,?,0.1,44.9*[may fluoresce violet],97.0,267.2*[may fluoresce violet],?
CCN(CC)Cc1c(O)ccc2c(=O)c(-c3ccc4c(c3)OCCO4)coc12,/,0.0,38.0*[may fluoresce violet],85.6,182.2*[may fluoresce violet],?
CCOc1cccc(/C=C2\NC(=S)N(c3ccccc3)C2=O)c1O,?,0.2,18.2*[may fluoresce violet],75.8,423.6*[may fluoresce violet],?
CCOC(=O)c1c(NC(=O)c2ccncc2)sc(C)c1C,96.2,0.0,95.7,88.5,100.1,95.9
COC(=O)c1ccc(CS(=O)(=O)c2ccc(C)cc2)o1,96.6,0.1,96.5,86.3,97.4,101.3
O=C(Cc1ccccc1)c1nnc(-c2ccccc2)o1,89.5,0.0,95.2,90.7,86.9,79.4
O=C(NCC(=O)N1CCOCC1)c1ccccc1,15.0,-0.1,59.1,93.6,211.9*[may fluoresce violet],?
CCN(CC)C(=O)Cn1c(=O)n(CCC(=O)Nc2ccc(F)cc2)c(=O)c2sccc21,77.7,-0.2,93.5,94.8,96.9,91.5
Cc1ccc(C)c(NC(=O)Nn2cnnc2)c1,93.9,-0.1,100.0,88.5,100.1,97.4
CC1(C)Cc2cccc(OCC(=O)Nc3ccccc3N3CCOCC3)c2O1,?,-0.1,15.7*[may fluoresce violet],103.0,?,?
O=C1NC(=S)S/C1=C/c1ccc(OC(=O)c2ccco2)cc1,64.5,0.2,96.0,92.3,96.4,88.1
O=C(Nc1ccc(S(=O)(=O)N2CCOCC2)cc1)c1ccc([N+](=O)[O-])cc1Cl,108.1,0.1,106.9,118.3,307.3*,101.3
COc1ncnc2c1oc1nc(C(C)C)c3c(c12)CC(C)(C)OC3,28.1,0.0,43.7*[may fluoresce violet],88.9,530.6*[may fluoresce violet],/
COc1ccc(CCNC(=O)c2ccc(-c3cccc([N+](=O)[O-])c3)o2)cc1OC,102.9,-0.2,98.1,109.4,94.6,92.9
COc1ccc(C2CC(c3ccccc3)=NN2S(=O)(=O)c2ccccc2)cc1 (configuration not stated),96.8,-0.1,107.6,191.4*,235.1*,130.5
Cc1nn(C)c(C)c1NS(=O)(=O)c1ccccc1Cl,93.8,0.2,96.8,91.9,100.0,92.3
SMILES,AGP1 TOR yeast,Efflux pump mplx,RPL19A TOR yeast,LAP4 TOR yeast,MEP2-GFP yeast,CIT2 TOR yeast
CCCC(c1nnnn1CS(=O)(=O)c1ccc(C)cc1)N1CCC(C(N)=O)CC1 (configuration not stated),?,-0.6,56.0,77.5,224.3*[may fluoresce violet],?
CCOC(=O)N1CCN(C(=O)CCc2ccc(S(=O)(=O)NCCc3ccccc3)cc2)CC1,108.2,0.0,108.5,161.1*,193.1*,152.6*
Nc1cc(N)nc(SCC(=O)N2CCc3ccccc32)n1,/,0.1,79.8,108.3,175.4*,98.8
O=[N+]([O-])c1ccc(O)c(/C=N/n2cnc3ccccc32)c1,?,-0.1,50.9,95.2,183.8*[may fluoresce violet],?
CSc1cccc(NC(=S)NN(C)C)c1,103.1,-0.1,95.7,111.5,91.2,99.5
COc1ccc(CN2C(=O)C(Cc3ccccc3)Nc3ncnc(N4CCc5ccccc5C4)c32)cc1 (configuration not stated),88.3,0.3,99.0,109.3,94.9,91.7
N=c1n(CCN2CCCCC2)c2ccccc2n1CC(=O)c1ccc(Cl)c(Cl)c1,89.6,0.1,92.2,168.4*,128.3,86.8
COc1ccc(NC(=O)Nc2cccc3c2O[C@H](CN(C)Cc2ccc(-c4ccccc4)cc2)[C@@H](C)CN([C@H](C)CO)C3=O)cc1,81.5,0.1,97.4,90.2,97.6,82.8
CCOC(=O)N1CCC(NS(=O)(=O)c2ccc(C#N)cc2)CC1,99.1,0.0,94.3,107.7,99.8,92.4
CC(C(=O)NC1CCCCC1)N(Cc1ccccc1)C(=O)c1snc(C(N)=O)c1N (configuration not stated),104.1,-0.1,101.5,93.5,104.2,107.9
CC1CCN(c2nc3c(=O)[nH]c(N)nc3n2[C@@H]2O[C@H](CO)[C@@H](O)[C@H]2O)CC1,?,-0.3,86.0,98.7,+[may fluoresce violet],?
CCCCN(C(=O)Cn1ncc(Cl)c(Cl)c1=O)c1c(N)n(CC(C)C)c(=O)[nH]c1=O,107.5,0.0,103.6,105.7,111.4,107.1
CC[C@]1(C(=O)OC)[C@H]2C(=O)N(C)C(=O)[C@H]2[C@H]2CN(C)C(=NC)N21,/,0.2,/,/,/,/
CC(C)(CNC(=O)c1cccc(S(=O)(=O)Nc2ccc(Br)cc2)c1)N1CCOCC1,109.7,-0.1,98.0,110.2,100.7,107.7
O=C(COC(=O)C1CC1)NCc1ccc(Cl)cc1Cl,98.5,-0.2,97.2,94.4,95.3,97.8
